Measurements as given in PubChem BioAssay AID504566 (NMMLSC, 2011).
Potency and affinity values are given separately.

Biological target: Broad substrate specificity ATP-binding cassette transporter ABCG2 (Homo sapiens) (UniProt Q9UNQ0)
Test: ABCG2 efflux pump inhibitor potency, dose response, Ig-MXP3 cells, JC-1, flow cytometry, set 2 (AID 504566)
Details: JC-1 efflux; series mostly up to 50 µM; inhibition: at the top concentration;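 active means combined score above 52, rewarding potency beyond a set limit and curve height beyond a set limit; inactive means the rest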

Sequence of Broad substrate specificity ATP-binding cassette transporter ABCG2 (Homo sapiens) (Q9UNQ0 whole entry, looked up): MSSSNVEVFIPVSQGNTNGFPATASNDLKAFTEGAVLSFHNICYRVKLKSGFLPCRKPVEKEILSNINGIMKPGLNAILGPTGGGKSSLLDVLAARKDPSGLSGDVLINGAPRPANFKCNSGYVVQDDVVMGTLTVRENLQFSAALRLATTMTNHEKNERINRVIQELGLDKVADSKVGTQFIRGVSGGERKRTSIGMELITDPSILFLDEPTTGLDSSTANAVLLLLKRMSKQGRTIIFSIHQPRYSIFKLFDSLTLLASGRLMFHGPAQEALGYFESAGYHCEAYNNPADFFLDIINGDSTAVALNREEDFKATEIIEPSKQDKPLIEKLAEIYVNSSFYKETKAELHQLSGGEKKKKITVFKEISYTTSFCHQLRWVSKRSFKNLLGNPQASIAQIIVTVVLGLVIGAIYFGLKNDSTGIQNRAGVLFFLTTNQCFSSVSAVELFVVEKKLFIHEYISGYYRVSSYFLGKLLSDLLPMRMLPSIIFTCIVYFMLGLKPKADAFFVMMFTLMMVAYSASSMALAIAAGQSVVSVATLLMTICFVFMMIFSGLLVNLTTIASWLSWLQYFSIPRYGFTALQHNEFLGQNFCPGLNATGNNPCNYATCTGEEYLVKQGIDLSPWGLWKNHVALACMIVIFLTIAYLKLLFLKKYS

inhibition, inactive:
CC(=O)N1CCN(c2c(C)c(C)nc3cc(-c4ccc(Cl)cc4)nn23)CC1 79.4%, O=S(=O)(c1ccccc1)N1CCN(c2cc(-c3ccccc3)nc3cc(-c4cccc(Cl)c4)nn23)CC1 3.59%, Cc1nc2cc(-c3cccs3)nn2c(N2CCN(C(=O)c3ccco3)CC2)c1C 38.8%
